# This is a sample that favours compounds with a hit; in the whole collection about 3.6% have one here.
# PLK1 PBD inh: qHTS for Inhibitors of PLK1-PDB (polo-like kinase 1 - polo-box domain): Primary Screen | Plk1 PBD binding of FITC phosphopeptide, fluorescence polarization | Potency, µM, without a hit: max response, negative = inhibition, most hits filed as inhibitors | 360,000 compounds, 2.8% hits | AID 720504, 2013; note: potency is the fitted concentration of half-maximal effect; series mostly up to about 57 µM; % is set by controls: 0 for no effect and ±100 for the full control effect; nearly all actives have a fitted effect of over 65% in size
# GCN5L2 inh: qHTS Assay for Inhibitors of GCN5L2. Histone acetyltransferase KAT2A (Homo sapiens), Q92830. GCN5L2 HAT assay, ThioGlo1 CoA-SH fluorescence. Potency, µM (top dose mostly 58.9 µM), for the others: at the top dose activity change, negative = inhibition, hits mostly inhibitors. 390,000 compounds, 0.21% hits; note: potency is the fitted concentration of half-maximal effect; % is set by controls: 0 for no effect and ±100 for the full control effect
#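 Fluorescence readout, Ex340nm/Em540nm: ThioGlo1 (50uM final) reacts with free CoA thiol released as 20nM GCN5L2 acetylates H3(1-25) peptide (75uM) using acetyl-CoA (70uM). Compound and enzyme sat 15 min beforehand; 20 min room-temperature reaction.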
# VDR inh: Inhibitors of the vitamin D receptor (VDR): qHTS; Potency, µM, for the others: max response, negative = inhibition, usual class: inhibitors; 400,000 compounds, 0.93% hits; Vitamin D3 receptor (Homo sapiens), P11473; VDR-SRC2-3 peptide fluorescence polarization, 2 h; AID 504847, 2011; note: potency is the fitted concentration of half-maximal effect; % is set by controls: 0 for no effect and ±100 for the full control effect
# Target sequence (P11473 whole entry, looked up): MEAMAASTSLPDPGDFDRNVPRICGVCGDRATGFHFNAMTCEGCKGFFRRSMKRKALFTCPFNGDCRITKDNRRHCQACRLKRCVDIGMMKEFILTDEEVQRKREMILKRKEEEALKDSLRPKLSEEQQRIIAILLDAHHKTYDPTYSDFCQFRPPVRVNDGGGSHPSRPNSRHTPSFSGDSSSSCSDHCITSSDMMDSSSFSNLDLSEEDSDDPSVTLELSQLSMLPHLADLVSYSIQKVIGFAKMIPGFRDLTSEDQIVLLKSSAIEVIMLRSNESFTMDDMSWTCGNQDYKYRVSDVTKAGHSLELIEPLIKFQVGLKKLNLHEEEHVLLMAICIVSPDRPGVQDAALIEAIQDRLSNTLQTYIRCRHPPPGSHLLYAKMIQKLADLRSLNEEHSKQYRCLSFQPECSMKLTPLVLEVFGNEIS
#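 Measured by FP: displacement of SRC2-3 coactivator peptide from VDR by library compounds, following a two-hour ambient incubation.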
# Rango complex inh: qHTS Assay for Inhibitors of Rango (Ran-regulated importin-beta cargo) - Importin beta complex formation; 340,000 compounds, 0.031% hits; AID 540263, 2011; Rango CFP/YFP FRET sensor + importin beta, 45 min; Potency, µM (series often up to 92.2 µM), for inactives: top-dose inhibition of complex formation; calls by dose curve;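 note: potency is the fitted concentration of half-maximal effect; 0% = DMSO wells and 100% = buffer wells lacking importin beta; nearly all actives have a fitted effect of over 15% in size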
#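 Inhibition scored from the CFP 486 nm/YFP 530 nm FRET ratio 45 min after adding 0.125 microM importin beta to 50 nM Rango biosensor preincubated 5 min with compound (room temperature, PBS with DTT, Tween-20, BSA). No-importin wells as positive control.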
# PI5P4Ka inh: qHTS for Inhibitors of phosphatidylinositol 5-phosphate 4-kinase (PI5P4K); PI5P4Kalpha enzyme, ADP-Glo luminescence, 60 min; active compounds read low; max response, %; 330,000 compounds, 1.2% hits; active = max response of -50% or lower; inconclusive = between -30% and -50%; inactive = -30% or higher; note: value at the top dose of about 77 µM; % is set by controls: 0 for no effect and ±100 for the full control effect
#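 Compounds were pin-transferred onto PI5P4Kalpha and substrate in HEPES pH 7.4 buffer with EGTA, CHAPS and 5% DMSO. ATP (5 microM final) started the reaction, which ran 60 minutes at room temperature before ADP-Glo detection.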
# Rango release inh: qHTS Assay for Inhibitors of RanGTP induced Rango (Ran-regulated importin-beta cargo) - Importin beta complex dissociation; Snurportin-1 (Homo sapiens) + GTP-binding nuclear protein Ran (Homo sapiens) + Importin …; Biochemical FRET Rango-importin beta, RanGTP-induced dissociation; Potency, µM (doses to about 46.1 µM), inactives show top-dose activity change, negative = inhibition; 340,000 compounds, 0.071% hits; calls by dose curve; note: potency is the fitted concentration of half-maximal effect; % of control where 0% means no effect; nearly all actives have a fitted effect of over 45% in size
#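 Rango (0.1 uM)–importin beta (0.25 uM) complex; RanGTP-RCC1 trigger; 45 min RT; CFP/YFP FRET read.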
# * = called active by the depositor; ? = inconclusive; . = no result shown. Unless noted, calls come from the whole dose curve; as a rule, active = well fitted curve in the direction sought with a large enough effect; inconclusive = small, poorly fitted or top-dose-only effect, or another doubt; inactive = no such curve, though single readings can be large; an effect the other way counts as inactive or inconclusive.
SMILES,PLK1 PBD inh,GCN5L2 inh,VDR inh,Rango complex inh,PI5P4Ka inh,Rango release inh
CC(=O)Nc1ccc(S[C@@H](CCN2CC[C@H](O)CCC2=O)c2ccccc2)cc1,13.4µM*,-3.8%,-15.0%,0.3%,-2.8,-11.7%
Cn1cc(C=C2C(=O)CC(C)(C)CC2=O)c2ccccc21,26.7µM*,-3.4%,-18.2%,7.4%,-6.4,13.0%
CCOC(=O)c1sc(NC(=O)c2cc(-c3ccccc3C)nc3ccccc23)c(C#N)c1C,5.32µM*,-8.2%,-10.2%,-0.7%,-19.2,?
Cc1ccc(NC(=O)Cn2cc(C(=O)c3cccs3)c3ccccc32)cc1C,.,-17.9%,-6.6%,.,.,.
Cc1ccc2nc(SCC(=O)N(CC(C)C)c3c(N)n(CC(C)C)c(=O)[nH]c3=O)[nH]c2c1,-5.1%,-5.1%,-5.0%,-2.8%,2.6,-8.0%
COCCCNC(=O)Cn1c(=O)n(-c2cccc(C)c2)c(=O)c2c1c1cc(C)ccc1n2C,.,1.5%,7.0%,.,.,.
Cc1ccc(CCNC(=O)C2CCCN(S(=O)(=O)c3c(C)nn(C)c3C)C2)cc1 (stereo not drawn),26.7µM*,-4.5%,-9.0%,0.9%,-2.4,-0.4%
O=c1[nH]c(SCc2cccc(Cl)c2)nc2c1CCC2,.,-4.8%,14.3%,.,.,.
CC1CCN(C(=S)c2ccccc2O)CC1,15µM*,-0.1%,?,-0.1%,.,1.6%
O=C1N/C(=N\S(=O)(=O)c2ccccc2)S/C1=C\c1cc([N+](=O)[O-])ccc1O,26.9%,-4.2%,?,?,42.7,?
COc1ccc2cc(CN(CCc3ccccc3)Cc3nnnn3Cc3ccco3)c(=O)[nH]c2c1,-21.1%,2.3%,-12.9%,?,?,14.6µM*
CCCn1c2ccccc2c2cnn(CC(=O)NCCCN(Cc3ccccc3)C(C)C)c(=O)c21,.,-4.0%,1.3%,.,.,.
CC1CCN(c2oc(-c3ccc(OCc4ccccc4Cl)cc3)nc2C#N)CC1,.,.,-8.5%,.,.,.
COc1ccc(CNC(=O)c2ccc(-c3nc(CSc4ccccc4)c(C)o3)cc2)cc1OC,.,-2.7%,9.7%,.,.,.
Cc1cc(NC(=O)c2ccc([N+](=O)[O-])cc2)no1,21.2µM*,2.6%,?,-2.1%,-12.2,-0.7%
Cc1cc(I)ccc1Nc1c(C(=O)NOCC2CC2)cc(F)c(F)c1F,.,13.5%,-27.8%,.,.,.
Cc1cc(C)n2nc(-c3cccc(Br)c3)cc2n1,-6.9%,-6.6%,10.3%,-1.5%,16.5,-2.8%
COc1cc(-c2nn3c(COc4ccccc4)nnc3s2)cc(OC)c1OC,26.7µM*,-9.8%,?,2.5%,-7.2,2.8%
COc1cc(Cl)c(NC(=O)CN2C(=O)c3cccnc3Sc3ccccc32)c(OC)c1,.,-2.3%,-5.4%,.,.,.
NC(=S)c1ccc[n+]([O-])c1,18.9µM*,.,50.1µM*,0.1%,?,0.7%
COc1ccccc1C(=O)Nc1ccc(-c2nc3cc(C)cc(C)c3o2)cc1,.,0.4%,89.1µM*,.,.,.
c1ccc(N2CCN(c3nc(-c4ccccn4)nc4ccccc34)CC2)cc1,10.6µM*,1.1%,-5.3%,2.2%,?,11.9%
CCCCCCCCN1C(=O)[C@H](CC(=O)NCc2ccc(C)o2)C[C@@]2(C(=O)OC)CCCCC=C12,-13.5%,.,.,.,-65.3*,.
Cc1ccc(Nc2c(-c3ccccc3O)nc3cc(C)ccn23)cc1,.,25.1µM*,8.2%,.,.,.
CCc1ccc(S(=O)(=O)/N=C2\C=CC(=O)c3ccccc32)cc1,.,-6.1%,.,.,.,.
SMILES,PLK1 PBD inh,GCN5L2 inh,VDR inh,Rango complex inh,PI5P4Ka inh,Rango release inh
Cc1cccc[n+]1C1C(c2ccccc2)C(C#N)=C(C(=C=[N-])C#N)NC1(O)C1CC1 (stereo not drawn),?,-7.7%,1.4%,?,-73.7*,?
c1ccc(Cn2cnc3ccccc32)cc1,-5.4%,-0.5%,-16.6%,-0.4%,.,2.4%
O=C(/C(=N\O)n1cncn1)c1ccc(Cl)cc1Cl,2.2%,-2.1%,10.5%,-2.3%,-3.5,0.3%
CCOC(=O)CSC1=C(C#N)C(c2sccc2C)C(C(C)=O)=C(C)N1 (stereo not drawn),26.7µM*,-5.6%,-13.7%,-0.2%,.,0.9%
COc1ccc(/C=C2\CCCc3c2nc2ccccc2c3C(=O)O)cc1OC,.,-25.4%,.,.,.,.
CCCC(=O)Oc1c(Sc2ccc(C)cc2)c(C)nn1-c1ccccc1,.,-7.0%,17.8µM*,.,.,.
COc1ccc(CNC(=O)CSc2ncc3c(n2)-c2cc(Cl)ccc2N(C)S3(=O)=O)cc1,.,-1.5%,11.5%,.,.,.
COc1ccc2oc(-c3ccc(NC(=O)c4ccc(Cl)cc4Cl)cc3)nc2c1,.,1.9%,-16.6%,.,.,.
COc1ccc(CNc2ncnc3ccc(-c4ccc5c(c4)OCO5)cc23)c(OC)c1,.,-15.4%,-14.9%,.,.,.
O=C(/C=C/c1cccc([N+](=O)[O-])c1)c1ccccc1,.,.,20µM*,.,.,.
Cc1ccc(C)c(CN2C(=O)c3ccccc3S(=O)(=O)c3ccc(C(=O)N(C)C4CCCCC4)cc32)c1,.,-7.8%,4.9%,.,.,.
COc1ccc(O)c(C(c2c(C)[nH][nH]c2=O)c2c(C)[nH][nH]c2=O)c1,7.52µM*,?,-4.4%,4.9%,-8.3,-10.5%
Oc1ccc(COCc2ccc(F)cc2)c2cccnc12,.,-5.4%,.,.,.,.
COc1cccc(-c2nc(CS(=O)(=O)CC(=O)NC3CCC(C)CC3)c(C)o2)c1 (stereo not drawn),23.8µM*,-1.6%,?,-0.7%,-17.6,1.0%
COc1ccc(NC(=O)c2c(NCc3ccc(C)o3)sc3c2CCCCC3)c(OC)c1,.,-27.9%,2.3%,.,.,.
COc1ccc(-c2ccc(=O)n(CC(=O)NCCc3ccccc3)n2)cc1,.,-7.2%,-1.9%,.,.,.
CCCCn1c(N)c(-c2nc3ccccc3o2)c2c([N+](=O)[O-])nn(C)c(=O)c21,-29.1%,-16.9%,3.6%,0.5%,-24.6,5.5%
COCc1nnc(NC(=O)c2cc(OC)c(OC)cc2[N+](=O)[O-])s1,29.9µM*,1.5%,-15.9%,0.9%,-9.3,11.2%
